Source: PubChem BioAssay (NCATS)
Inconclusive results are not listed. Calls of active or inactive are those of the source. Calls come from the whole dose curve; as a rule, active = well fitted curve in the direction sought with a large enough effect; inconclusive = small, poorly fitted or top-dose-only effect, or another doubt; inactive = no such curve, though single readings can be large; an effect the other way counts as inactive or inconclusive.

Columns and labels:
MCC-26 = test: qHTS assay to identify novel small-molecules to repurpose for Merkel cell carcinoma treatment (AID 1296009); conditions: MCC and control cell lines, CellTiter-Glo viability, 72 h; series mostly up to 46 µM; note: nearly all actives have a fitted effect of over 60% in size
In short: (§1)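 After compound transfer in DMSO, plates were kept 72 hr at 37 degree celsius. Luminescent ATP signal from CellTiter-Glo served as viability measure, normalized against DMSO and no-cell controls.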

MKL-1 = test: as above; conditions: MCC and control cell lines, CellTiter-Glo viability, 72 h; series mostly up to 46 µM
In short: as §1

MKL-2 = test: as above; conditions: MCC and control cell lines, CellTiter-Glo viability, 72 h; series mostly up to 46 µM
In short: as §1

UISO = test: as above; conditions: MCC and control cell lines, CellTiter-Glo viability, 72 h; series mostly up to 46 µM
In short: as §1

WaGa = test: as above; conditions: MCC and control cell lines, CellTiter-Glo viability, 72 h; series mostly up to 46 µM
In short: as §1

NIH3T3 = test: as above; conditions: MCC and control cell lines, CellTiter-Glo viability, 72 h; at 44.8 µM (top of the series) unless noted
In short: as §1

C33A = test: Primary qHTS to identify gynecologic anti-cancer compounds using libraries of approved drugs and bioactive compounds (AID 1345084); conditions: Gynecologic cancer cell panel viability, ATPlite luminescence, 48 h; series mostly up to 57.5 µM; note: nearly all actives have a fitted effect of over 55% in size
In short: (§2)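 Cells, 1,000 per well, were allowed to settle for 16 h at 37 C before compound addition. Five concentrations were tested for 48 h, and viability was read by ATPlite luminescence after 15 min at room temperature.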

CASKI = test: as above; conditions: Gynecologic cancer cell panel viability, ATPlite luminescence, 48 h; series mostly up to 57.5 µM
In short: as §2

Es-2 = test: as above; conditions: Gynecologic cancer cell panel viability, ATPlite luminescence, 48 h; series mostly up to 57.5 µM
In short: as §2

CAOV3 = test: as above; conditions: Gynecologic cancer cell panel viability, ATPlite luminescence, 48 h; series mostly up to 57.5 µM
In short: as §2

Measured: Potency

O=S(=O)(F)Cc1ccccc1
inactive: MCC-26 | MKL-1 | MKL-2 | UISO | WaGa

CCC(=O)O[C@@H]1C=C2CCC3C(CCC4(C)C3CC[C@@H]4OC(=O)CC)C2CC1 (some centres not stated)
not listed: CAOV3
inactive: all other assays above

O=C1CCC[C@@H]2[C@H]3CCCN4CCC[C@@H](CN12)[C@@H]34
inactive: MCC-26 | MKL-1 | MKL-2 | NIH3T3 | UISO | WaGa

CCN(CC)C(=O)c1ccc(C2=CC3(CCNCC3)Oc3cccc(O)c32)cc1
inactive: all assays above

Oc1ccc2c3c1O[C@H]1c4[nH]c5c(c4C[C@@]4(O)[C@@H](C2)N(CC2CC2)CC[C@]314)C[C@@]1(O)[C@H]2Cc3ccc(O)c4c3[C@@]1(CCN2CC1CC1)[C@H]5O4
inactive: MCC-26 | MKL-1 | MKL-2 | UISO | WaGa

CC(C)(C)c1cc(C=C(C#N)C#N)cc(Br)c1O
inactive: MCC-26 | MKL-1 | MKL-2 | NIH3T3 | UISO | WaGa

C[C@]12CC[C@@H]3[C@@H](CCC4=CC(=O)CC[C@@H]43)[C@@H]1CC[C@@H]2OC(=O)CCc1ccccc1
inactive: MCC-26 | MKL-1 | MKL-2 | UISO | WaGa

COC(C)(C)CCCC(C)C/C=C/C(C)=C/C(=O)OC(C)C (configuration not stated)
not listed: CAOV3
inactive: all other assays above

C[C@@H]1CC[C@H]2[C@@H](C)C(=O)O[C@@H]3O[C@@]4(C)CC[C@H]1[C@]32OO4
inactive: MCC-26 | MKL-1 | MKL-2

COc1ccc2c(c1)[C@]13CCCCC1C(C2)N(C)CC3 (some centres not stated)
inactive: MCC-26 | MKL-1 | MKL-2 | NIH3T3 | UISO | WaGa

NC1CC1c1ccccc1 (configuration not stated)
inactive: MCC-26 | MKL-1 | MKL-2 | UISO | WaGa

O=C(Oc1ccc([N+](=O)[O-])cc1)N1CCC(C(O)(c2ccc3c(c2)OCO3)c2ccc3c(c2)OCO3)CC1
not listed: CAOV3
inactive: all other assays above

O=C1C(I)=CC(=C(c2cc(I)c(O)c(I)c2)c2ccccc2C(=O)O)C=C1I
inactive: all assays above

CC[C@@H](C(N)=O)N1CCCC1=O
inactive: MCC-26 | MKL-1 | MKL-2 | UISO | WaGa

COC(=O)[C@@H](N)CCCN=C(N)N[N+](=O)[O-]
inactive: MCC-26 | MKL-1 | MKL-2 | UISO | WaGa

COC1=C[C@@H]2[C@@H]3Cc4ccc(OC)c(O)c4[C@]2(CCN3C)CC1=O
not listed: WaGa | CAOV3
inactive: all other assays above

CC1=C(C(=O)O)N2C(=O)[C@@H](N)[C@H]2SC1
inactive: MCC-26 | MKL-1 | MKL-2 | NIH3T3 inactive [at 17.4 µM] | UISO | WaGa | C33A | CAOV3 | CASKI | Es-2

CC(C)N(CCNC(=O)CN1CCCC1=O)C(C)C
inactive: all assays above

CC1=NN=C(c2ccc(N)cc2)c2cc3c(cc2C1)OCO3
inactive: MCC-26 | MKL-1 | MKL-2 | NIH3T3 | UISO | WaGa

CC(=O)Nc1ccc(OC[C@](C)(O)C(=O)Nc2ccc([N+](=O)[O-])c(C(F)(F)F)c2)cc1
inactive: all assays above

C[C@]12Cc3cn[nH]c3C[C@@H]1CC[C@@H]1[C@H]2CC[C@@]2(C)[C@H]1CC[C@]2(C)O
inactive: MCC-26 | MKL-1 | MKL-2 | UISO | WaGa

O=C1C=CC[C@@H]2[C@H]3CCCN4CCC[C@@H](CN12)[C@@H]34
inactive: all assays above

O=[N+]([O-])c1ncc[nH]1
inactive: MCC-26 | MKL-1 | MKL-2 | UISO | WaGa
